From PubChem BioAssay
Compounds with a hit are over-represented: about 3.4% of the library has one in this group of screens.
FBW7 act = human FBW7 E3 ligase activation, primary screen | normalized activity (activation), % at 26.1 µM | actives 0.13% (n = 650,000) | AlphaScreen FBW7–phospho-cyclin E peptide binding, activator screen; in the data active = normalized activity above about 1.9%;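 also: purified mutant Fbw7 with reduced substrate affinity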
Target sequence (Q969H0 whole entry, looked up): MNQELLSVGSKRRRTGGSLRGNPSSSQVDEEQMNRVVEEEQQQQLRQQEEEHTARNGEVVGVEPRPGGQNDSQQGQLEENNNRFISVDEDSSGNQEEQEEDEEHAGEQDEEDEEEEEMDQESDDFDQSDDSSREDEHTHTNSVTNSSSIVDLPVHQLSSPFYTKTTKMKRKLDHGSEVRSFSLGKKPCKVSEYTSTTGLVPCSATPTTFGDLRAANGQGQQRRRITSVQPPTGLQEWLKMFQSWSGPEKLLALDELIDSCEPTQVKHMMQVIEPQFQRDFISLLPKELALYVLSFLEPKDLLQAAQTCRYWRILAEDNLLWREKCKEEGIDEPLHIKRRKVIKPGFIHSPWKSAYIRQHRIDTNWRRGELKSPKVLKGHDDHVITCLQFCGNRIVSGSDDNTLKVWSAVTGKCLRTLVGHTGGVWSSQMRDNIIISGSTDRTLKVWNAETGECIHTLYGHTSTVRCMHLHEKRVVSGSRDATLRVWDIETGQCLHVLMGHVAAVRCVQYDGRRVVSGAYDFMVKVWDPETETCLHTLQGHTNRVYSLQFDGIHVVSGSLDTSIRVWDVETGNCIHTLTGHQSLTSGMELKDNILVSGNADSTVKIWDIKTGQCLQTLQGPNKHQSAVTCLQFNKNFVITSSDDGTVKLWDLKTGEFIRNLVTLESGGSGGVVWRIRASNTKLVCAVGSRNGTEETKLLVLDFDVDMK
GPR151 ag = activates the human receptor GPR151; activation, % at 11.2 µM; actives 1% (n = 650,000); AID 1508602; PathHunter beta-arrestin GPR151 cells, luminescence; Q8TDV0; in the data active = activation above about 4.9%;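 also: 0% = median of compound wells and 100% = cells with positive control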
TEAD-YAP block = TEAD-YAP interaction inhibition; actives 1.4% (n = 640,000); HEK-TIYL cells, TEAD-Gal4/YAP UAS-luciferase luminescence; inhibition, % at 9.12 µM; in the data active = inhibition above about 32%;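 also: 0% = median of test compound wells and 100% = reference inhibitor wells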
MITF inh = blocks human microphthalmia-associated transcription factor; actives 0.91% (n = 650,000); AlphaScreen MITF homodimerization, bead proximity signal; O75030; inhibition, % at 2.6 µM; in the data active = inhibition above about 50%;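 also: 0% = vehicle wells with protein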
MITF inh conf = confirmation of human MITF inhibitors; inhibition, % at 2.6 µM; AlphaScreen MITF homodimerization, biotin/His-MITF beads; shares compounds with MITF inh; actives 16% (n = 4,700);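 active = inhibition above a cutoff derived from the DMSO control wells, cut at about 28% in these data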;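 also: 0% = MITF dimer wells with DMSO only; inhibitors lower the bead chemiluminescence by keeping MITF from dimerizing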
AS interf ctr = counter-screen: compounds optically interfering with AlphaScreen; actives 7.6% (n = 4,700); shares compounds with MITF inh; AID 1259376; inhibition, % at 2.6 µM; LysRS AlphaScreen counterscreen, signal interference, triplicate;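 active = inhibition above a cutoff derived from the DMSO control wells, cut at about 30% in these data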
Numbers without * were called inactive; . = no result given.

SMILES	FBW7 act	GPR151 ag	TEAD-YAP block	MITF inh	MITF inh conf	AS interf ctr
CCN1CCN(Cc2cccc(F)c2)CC1	0	-2	6	-1	.	.
CC(C)(C)P(=S)(c1ccncc1)N1CCCCCC1 (stereo unspecified)	0	2	-12	-7	.	.
CCN1CCN(Cc2cc(OC)c(OC)cc2Br)CC1	0	0	-1	4	.	.
O=C(COc1ccc(Br)cc1)N1CCN(Cc2ccc3c(c2)OCO3)CC1	0	2	9	64*	14	25
O=c1cccc2n1CC1CC2CN(Cc2ccc(-c3ccccc3)cc2)C1 (stereo unspecified)	0	1	2	0	.	.
CN1CCN(Cc2c(F)cccc2F)CC1	0	1	2	62*	-25	-2
CN(C)CP(=O)(Nc1ccccc1)N(C)C (stereo unspecified)	0	2	7	2	.	.
Cc1ccc(OCC(=O)N2CCN(Cc3cccc(C)c3)CC2)cc1	0	0	8	51*	1	3
CC(C)(C)c1ccc(-c2nn(CCC#N)cc2C=O)cc1	0	-2	-5	-14	.	.
CC[C@@]1(O)C[C@H](O[C@H]2C[C@H](N(C)C)[C@H](O)[C@H](C)O2)c2c(cc3c(c2O)C(=O)c2c(O)ccc(O)c2C3=O)[C@H]1C(=O)OC	0	1	-9	17	.	.
Clc1ccc(CCNCc2ccccn2)c(Cl)c1	0	-1	-5	33	.	.
CCc1ccc(CN2CCN(Cc3ccccc3C)CC2)cc1	0	2	4	65*	3	11
CCC(C)N1CCN(Cc2ccc(Cl)cc2)CC1 (stereo unspecified)	0	0	2	74*	9	14
CCC(C)N1CCN(Cc2ccccc2C)CC1 (stereo unspecified)	0	0	3	83*	15	21
COc1ccc(CN2CCNCC2)cc1Br	0	-1	19	10	.	.
CCOC(=O)C1C2NC(=S)N(c3ccc(C)cc3)C1(C)Oc1ccc(OC)cc12 (stereo unspecified)	-1	0	2	43	.	.
COc1cccc(CCNCc2cc(OC)cc(OC)c2)c1	0	-2	-3	55*	-4	-3
COc1cc(CN2CCN(Cc3ccccc3)CC2)cc(Br)c1O	0	-1	-4	51*	3	16
FC(F)(F)c1ccccc1CNCCc1ccc2c(c1)OCO2	0	1	8	55*	-16	-2
CN(C)c1ccc(/C=C2/C(=O)NC(=S)N(c3ccccc3F)C2=O)cc1	0	1	4	10	.	.
Fc1ccc(CN2CCN(Cc3ccccc3Cl)CC2)cc1	0	0	-12	70*	11	30*
COc1ccc2[nH]c(C)c(CCNCc3cccc(OC)c3OC)c2c1	0	1	13	52*	3	6
Cc1cccc(CN2CCN(Cc3cccc(F)c3)CC2)c1	0	-1	3	76*	2	7
CCN1CCN(C(=O)COc2cccc(Br)c2)CC1	0	2	-8	-8	.	.
Cc1cccc(N2CCN(C(=O)CCc3nc(C4=CCN(C)CC4)no3)CC2C)c1 (stereo unspecified)	4.1*	0	13	24	.	.
SMILES	FBW7 act	GPR151 ag	TEAD-YAP block	MITF inh	MITF inh conf	AS interf ctr
Fc1ccc(CNCCc2c[nH]c3ccccc23)cc1F	0	-2	6	54*	1	-2
CNC(=O)Oc1cc2sc(=O)oc2cc1Br	-1	-1	-2	12	.	.
CC(=O)N(C1=NCCCS1)c1ccc(C)cc1	0	0	0	14	.	.
COc1ccc(CN2CCN(Cc3ccc(F)cc3)CC2)cc1	0	0	-1	78*	0	12
O=C1NC(=O)N(Cc2ccco2)C(=O)/C1=C\c1cn(Cc2ccccc2)c2ccccc12	0	0	0	28	.	.
CCSc1ccc(C[N+](C)(C)C)s1	0	-1	-1	11	.	.
O=C1NC(=O)N(Cc2ccco2)C(=O)/C1=C\c1ccc(-c2ccc(Cl)c(C(=O)O)c2)o1	-1	0	1	21	.	.
CCC1CN(C)CCC1(O)c1ccccc1 (stereo unspecified)	0	1	9	10	.	.
c1ccc(CN2CCN(C3CCCCC3)CC2)cc1	0	-1	4	75*	14	12
Cc1ccc(CN2CCN(Cc3ccccc3C)CC2)cc1	0	0	14	56*	-12	-5
COC(=O)C1=C(C(=O)OC)C2c3ccccc3C=CN2C(C(=O)OC)=C1C(=O)OC (stereo unspecified)	1	1	3	51*	51*	14
CN1CCN(Cc2cc(F)ccc2F)CC1	0	1	-10	69*	16	14
CCCCCC(=O)N1c2ccc(C)cc2C2CN(C)CCC21 (stereo unspecified)	0	-1	9	4	.	.
O=C(Cc1ccccc1)N1CCN(C2CC3CCC2C3)CC1 (stereo unspecified)	0	-1	-4	24	.	.
COc1ccc(CN2CCN(Cc3ccccc3C)CC2)cc1	0	1	-7	75*	-3	10
COc1ccc(OCC(=O)N2CCN(Cc3cccc(Br)c3)CC2)cc1	0	0	-10	64*	13	-4
CCN(CC)CCOS(=O)(=O)c1cc([N+](=O)[O-])ccc1C	0	0	-4	-2	.	.
CCOc1cccc(OCC)c2c(C)nc(C)c1-2	0	2	8	76*	82*	-2
Cc1ccccc1CN1CCN(C)CC1	0	1	1	-7	.	.
CC(=O)OCC#CCN1CCCCC1c1cccnc1 (stereo unspecified)	0	1	-6	-12	.	.
COc1cccc(/C=C/c2nc3ccccc3c(=O)n2-c2ccc(C)cc2)c1OC	0	0	3	-3	.	.
Cc1ccc(CN2CCN(Cc3cccc(C)c3)CC2)cc1	0	1	7	64*	9	18
Cc1ccccc1N1CCN(Cc2ccc([N+](=O)[O-])cc2)CC1	0	0	-3	0	.	.
COc1ccccc1CN1CCN(Cc2ccccc2C)CC1	0	0	-8	78*	7	9
CN1CCN(Cc2ccc(N(C)C)cc2)CC1	0	1	-6	-40	.	.
CCC(C)N1CCN(Cc2ccccc2)CC1 (stereo unspecified)	0	0	11	66*	-4	-8
O=C(COc1ccc(Cl)cc1)N1CCN(Cc2ccccc2F)CC1	0	4	1	60*	7	1
COc1ccc(CN2CCN(CCO)CC2)c(OC)c1	1	0	10	5	.	.
C=CCN1C(=O)/C(=C\c2ccc(C)o2)C(=O)NC1=S	0	-1	-6	4	.	.
